Test results: PubChem BioAssay (NCI)
The panel holds about 83,000 compounds, 20% with a hit somewhere; the sample as a whole holds those more often.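 Cell lines were cultured in 96-well plates, exposed to a single compound concentration, and assessed for percent growth 48 hours later.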 Calls of active or inactive are those of the source. The calls were made as follows: active = growth percent below 10; inactive = the rest.

Legend:
Experiment in all cases: NCI-60 one-dose screen, 48 h (100 = growth as untreated, 0 = no growth, -100 = all killed)
Conditions in all cases: 10 µM unless noted
EKVX NSCLC = tested on: EKVX NSCLC
SN12C renal = tested on: SN12C renal
UO-31 renal = tested on: UO-31 renal
TK-10 renal = tested on: TK-10 renal
ACHN renal = tested on: ACHN renal
CAKI-1 renal = tested on: CAKI-1 renal
A498 renal = tested on: A498 renal
CCRF-CEM leukemia = tested on: CCRF-CEM leukemia
MOLT-4 leukemia = tested on: MOLT-4 leukemia
SK-MEL-2 melanoma = tested on: SK-MEL-2 melanoma

Measured: growth

O=C(Nc1nn2c(-c3cc(C(F)(F)F)cc(C(F)(F)F)c3)nnc2s1)C1CCCC1
active: UO-31 renal 8.94% | TK-10 renal -30.4% | ACHN renal 8.22% | CAKI-1 renal 7.75% | A498 renal -21.8% | MOLT-4 leukemia -10.2%
inactive: EKVX NSCLC 21.7% | SN12C renal 11.6% | CCRF-CEM leukemia 13.8%

O=C(COc1ccc(/C=C2\Cc3ccccc3C2=O)cc1)c1ccc(Cl)cc1
inactive: EKVX NSCLC 101% | SN12C renal 98.9% | TK-10 renal 133% | ACHN renal 107% | CAKI-1 renal 78.2% | A498 renal 108% | CCRF-CEM leukemia 95.2% | MOLT-4 leukemia 95.9%
active: UO-31 renal -7.83%

C/C(=C\CCc1ccoc1)CC/C=C(\C)CCCN1CCSCC1
inactive: SK-MEL-2 melanoma 85.5% | SN12C renal 76.7% | UO-31 renal 62.4% | TK-10 renal 84.9% | CAKI-1 renal 80.7% | A498 renal 38.2% | CCRF-CEM leukemia 62.9% | MOLT-4 leukemia 79.6%

Cn1c(N2N=C(c3ccc(Cl)cc3)CC2c2ccccc2)nc(-c2ccccc2)c(C#N)c1=O (stereo not drawn)
inactive: SK-MEL-2 melanoma 78.4% | SN12C renal 67.3% | TK-10 renal 117% | CAKI-1 renal 63.7% | A498 renal 79.6% | MOLT-4 leukemia 60.1%

FCc1ncc(-c2ccc(C(F)(F)F)cc2)c(NC2CCCCCC2)n1
active: SK-MEL-2 melanoma -40.8% [100 µM] | SN12C renal -30.3% [100 µM] | CAKI-1 renal 0.556% [100 µM] | A498 renal -19.4% [100 µM]
inactive: UO-31 renal 11.1% [100 µM] | TK-10 renal 38% [100 µM]

C/C(=C\CCc1ccoc1)CC/C=C(\C)CCCC1COC(=O)C1 (stereo not drawn)
inactive: SK-MEL-2 melanoma 100% | SN12C renal 94.8% | TK-10 renal 114% | ACHN renal 97.5% | CAKI-1 renal 94.4% | A498 renal 91.3% | CCRF-CEM leukemia 93% | MOLT-4 leukemia 92.2%

O=Cc1ncc(-c2ccc(C(F)(F)F)cc2)c(NC2CCCCCC2)n1
active: SK-MEL-2 melanoma -79.8% [100 µM] | SN12C renal -87.4% [100 µM] | TK-10 renal -94.9% [100 µM] | ACHN renal -99.5% [100 µM] | A498 renal -73.1% [100 µM]

O=C(CN1CCN(c2ccc(Cl)cc2)CC1)N1CCN(c2nnc(-c3ccccc3)c(-c3ccccc3)n2)CC1
active: MOLT-4 leukemia -35.1%
inactive: EKVX NSCLC 29.9% | SN12C renal 49.5% | UO-31 renal 14.6% | TK-10 renal 68.8% | ACHN renal 39.3% | CAKI-1 renal 92.6% | A498 renal 45.4% | CCRF-CEM leukemia 20.4%

O=C(N/N=C/c1cccc(O)c1O)c1ccccc1
active: CAKI-1 renal -20.5% | MOLT-4 leukemia 9.39%
inactive: SK-MEL-2 melanoma 54.5% | SN12C renal 21.3% | TK-10 renal 18.6% | ACHN renal 11.5% | A498 renal 81.1%

COc1ccc(N2CCN(CC(=O)N3CCN(c4nnc(-c5ccc(Cl)cc5)c(-c5ccc(Cl)cc5)n4)CC3)CC2)cc1
inactive: EKVX NSCLC 53.4% | SN12C renal 67.7% | UO-31 renal 21.2% | TK-10 renal 84.2% | ACHN renal 52.3% | CAKI-1 renal 147% | A498 renal 38.1% | CCRF-CEM leukemia 20.6%

COc1ccc(NC(=O)c2ccccc2-c2ccccc2)c(C(N)=O)c1
inactive: SK-MEL-2 melanoma 26.4% | SN12C renal 61.3% | TK-10 renal 76.1% | ACHN renal 40.4% | CAKI-1 renal 41.9% | A498 renal 30.8% | CCRF-CEM leukemia 11.7%

Cc1sc2nc3c4ccccc4c(NCCCN(C)C)nn3c(=O)c2c1C
active: UO-31 renal -91.9% | CCRF-CEM leukemia -27.9% | MOLT-4 leukemia -44.9%
inactive: EKVX NSCLC 75.9% | SN12C renal 53.4% | TK-10 renal 78% | ACHN renal 53.5% | CAKI-1 renal 84.4% | A498 renal 51.8%

O=C1NC(=O)/C(=C\c2ccco2)S1
inactive: SK-MEL-2 melanoma 105% | SN12C renal 95.8% | UO-31 renal 67.5% | TK-10 renal 102% | ACHN renal 100% | A498 renal 75.8% | CCRF-CEM leukemia 95.9% | MOLT-4 leukemia 111%

N[C@H](CS)C(=O)O
inactive: EKVX NSCLC 97.7% | SN12C renal 107% | UO-31 renal 92.4% | TK-10 renal 97.3% | ACHN renal 102% | CAKI-1 renal 70.4% | A498 renal 117% | CCRF-CEM leukemia 90.8% | MOLT-4 leukemia 104%

CC(C)OP(=O)(OC(C)C)c1ncc(-c2ccc(C(F)(F)F)cc2)c(NC2CCCCCC2)n1
active: SK-MEL-2 melanoma -85.1% [33.3 µM] | SN12C renal -72.9% [33.3 µM] | UO-31 renal -91.5% [33.3 µM] | TK-10 renal 1.08% [33.3 µM] | CAKI-1 renal -29.4% [33.3 µM] | MOLT-4 leukemia -46.2% [33.3 µM]

CCc1nn2c(-c3ccc(Cl)cc3C)c(-c3cc(OC)c(OC)c(OC)c3)nc2s1
inactive: SK-MEL-2 melanoma 69.6% | SN12C renal 80.2% | UO-31 renal 47.1% | TK-10 renal 77.2% | ACHN renal 76.7% | CAKI-1 renal 55.2% | CCRF-CEM leukemia 85.1% | MOLT-4 leukemia 71%

CCOC(=O)C(C(=O)OCC)C1CCCCC1
inactive: SK-MEL-2 melanoma 110% | SN12C renal 106% | UO-31 renal 91.8% | TK-10 renal 101% | ACHN renal 102% | A498 renal 107% | MOLT-4 leukemia 102%

CCN(CC)CCOCC[C@H]1CC[C@H]2[C@@H]3[C@H](C)Cc4cc(OS(N)(=O)=O)ccc4[C@H]3CC[C@]12C
active: EKVX NSCLC -23.4% | SN12C renal -62.9% | UO-31 renal -80.8% | TK-10 renal -56.8% | ACHN renal -65.9% | CAKI-1 renal -73.9% | A498 renal -91.6% | CCRF-CEM leukemia -26.8% | MOLT-4 leukemia -52.2%

COc1cccc(C=Nc2cc(C(C)C)c(O)cc2C)c1O
inactive: SK-MEL-2 melanoma 102% | SN12C renal 95% | UO-31 renal 72.4% | TK-10 renal 99.8% | ACHN renal 100% | A498 renal 75.7% | CCRF-CEM leukemia 35% | MOLT-4 leukemia 98.2%

Nc1nc2c(nnn2Cc2ccc(Cl)c(Cl)c2)c(=O)[nH]1
inactive: SK-MEL-2 melanoma 90.1% | SN12C renal 89.9% | UO-31 renal 69.2% | TK-10 renal 103% | A498 renal 85.5% | CCRF-CEM leukemia 81.2% | MOLT-4 leukemia 93.8%

CCCCCCCCCCOC(C)=O
inactive: SK-MEL-2 melanoma 116% | SN12C renal 103% | UO-31 renal 89% | TK-10 renal 116% | ACHN renal 98.8% | CAKI-1 renal 79.8% | MOLT-4 leukemia 103%

CC(C)=CCNc1ncnc2c1ncn2C1OC(COP(=O)(O)O)C(O)C1O (stereo not drawn)
active: A498 renal -7.75% | MOLT-4 leukemia 6.19%
inactive: SK-MEL-2 melanoma 69.4% | SN12C renal 32.4% | UO-31 renal 39.6% | ACHN renal 28.2% | CAKI-1 renal 16.3% | CCRF-CEM leukemia 11.4%

COC(=O)[C@H](Cc1cnc[nH]1)NC(=O)[C@@H](NC(=O)Nc1cc(C(F)(F)F)cc(C(F)(F)F)c1)C(C)C
active: SK-MEL-2 melanoma -93% [100 µM] | SN12C renal -96.3% [100 µM] | UO-31 renal -21.7% [100 µM] | TK-10 renal -95% [100 µM] | A498 renal -87.8% [100 µM] | MOLT-4 leukemia -45.5% [100 µM]
inactive: CAKI-1 renal 40.9% [100 µM]

O=C(/C=C/c1cccc(O)c1)c1cccc(-n2cc(-c3ccccc3)[nH]c2=O)c1
inactive: EKVX NSCLC 66.8% | TK-10 renal 12.4% | A498 renal 90.6%
active: SN12C renal -12.9% | UO-31 renal -73.5% | ACHN renal -75.8% | CAKI-1 renal 8.38% | CCRF-CEM leukemia -3.86% | MOLT-4 leukemia -7.37%

CCCc1n(Cc2ccc3ccccc3c2)cc[n+]1Cc1ccc2ccccc2c1
active: SN12C renal -3.87% | TK-10 renal -8.58% | A498 renal -3.35% | MOLT-4 leukemia -5.48%
inactive: EKVX NSCLC 21.1% | UO-31 renal 34.8% | ACHN renal 42.3% | CCRF-CEM leukemia 11.8%

Cc1cc(C)c2c(N)c3cccc(C)c3nc2n1
active: EKVX NSCLC 3.6% | SN12C renal 6.82% | UO-31 renal -84.5% | TK-10 renal -1.3% | ACHN renal 5.96% | A498 renal -57.2% | CCRF-CEM leukemia 1.26% | MOLT-4 leukemia -10.5%

O=C1/C=C/[C@@H](O)[C@@H]2C[C@@H](O)C[C@H]2/C=C/CCC[C@H](CO)O1
inactive: EKVX NSCLC 36.4% | SN12C renal 43.9% | UO-31 renal 11.2% | ACHN renal 19.8% | CAKI-1 renal 17.9% | CCRF-CEM leukemia 22.3%
active: A498 renal -30.3% | MOLT-4 leukemia -16.9%

O=c1[nH]c(N2CCC(Cc3ccccc3)CC2)nc2sc3c(c12)CCCC3
inactive: EKVX NSCLC 99.5% | SN12C renal 103% | UO-31 renal 102% | TK-10 renal 99% | ACHN renal 104% | A498 renal 102% | CCRF-CEM leukemia 91.6% | MOLT-4 leukemia 100%

Cc1cc2c(cc1C)[n+](Cc1ccc3ccccc3c1)cn2Cc1ccc2ccccc2c1
active: EKVX NSCLC -64.3% | SN12C renal -87.2% | UO-31 renal -57.1% | TK-10 renal -87.7% | ACHN renal -63.9% | A498 renal -68% | CCRF-CEM leukemia -35.1% | MOLT-4 leukemia -64.1%

COc1ccc(Oc2ccccc2NC(=O)CNC(=O)c2cccc3ccccc23)cc1
active: A498 renal 7% [5 µM]
inactive: EKVX NSCLC 46.3% [5 µM] | SN12C renal 46.7% [5 µM] | UO-31 renal 42.4% [5 µM] | TK-10 renal 47.6% [5 µM] | ACHN renal 40.3% [5 µM] | CCRF-CEM leukemia 15.5% [5 µM]

O=CN1N=C(c2ccc(Cl)cc2)CC1c1cccc(Nc2ccnc3cc(Cl)ccc23)c1 (stereo not drawn)
active: MOLT-4 leukemia 4.5%
inactive: EKVX NSCLC 30.3% | SN12C renal 34.5% | UO-31 renal 19.5% | TK-10 renal 23% | ACHN renal 31.5% | CCRF-CEM leukemia 13.6%
